Measured values reported in PubChem BioAssay AID1159580 (chemical genetic matrix, 2015).
Hit rate of the full screen: of about 5,500 compounds, about 2,000 (36%) were called active. Inconclusive results (about 18%) are left out. Rule as the data show it: active = normalized growth mostly below about 0.91 (no sharp cut-off); inconclusive = no clear call, values can overlap the other calls; inactive = mostly above about 0.92. The list shows a part of the results.

Assay: chemical genetic growth profiling, strain panel (AID 1159580);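 also: tested at 20 µM; growth read once vehicle control cultures reached saturation at 30 °C; 1 = growth at the plate median or of vehicle wells; lower values mean less growth of the strain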
Conditions: growth OD

Measured: normalized growth

COc1ccc(C(CN(C)C)C2(O)CCCCC2)cc1 (stereo unspecified)
inactive: S. cerevisiae deletion strains, locus YKL009W, strain mrt4, active compounds read low 0.978 | S. cerevisiae deletion strains, locus YKL068W, active compounds read low 0.996 | S. cerevisiae deletion strains, locus YKL085W, strain MDH1 (second series), active compounds read low 0.994 | S. cerevisiae deletion strains, locus YKL085W, strain MDH1, active compounds read low 0.994 | S. cerevisiae deletion strains, locus YKL160W, strain elf1, active compounds read low 0.97 | S. cerevisiae deletion strains, locus YKL190W, strain CNB1, active compounds read low 1 | S. cerevisiae deletion strains, locus YKR001C, strain vps1, active compounds read low 0.977 | S. cerevisiae deletion strains, locus YKR026C, strain gcn3, active compounds read low 0.994 | S. cerevisiae deletion strains, locus YKR091W, strain srl3, active compounds read low 0.969 | S. cerevisiae deletion strains, locus YLL001W, strain dnm1, active compounds read low 0.981 | S. cerevisiae deletion strains, locus YLL026W, active compounds read low 0.997 | S. cerevisiae deletion strains, locus YLL041C, strain sdh2, active compounds read low 0.979 | S. cerevisiae deletion strains, locus YLR027C, strain aat2, active compounds read low 0.989 | S. cerevisiae deletion strains, locus YLR039C, strain RIC1, active compounds read low 1.05 | S. cerevisiae deletion strains, locus YLR058C, strain SHM2, active compounds read low 1.01 | S. cerevisiae deletion strains, locus YLR102C, strain apc9, active compounds read low 0.989 | S. cerevisiae deletion strains, locus YLR113W, strain HOG1, active compounds read low 1.04 | S. cerevisiae deletion strains, locus YLR221C, strain rsa3, active compounds read low 1.01 | S. cerevisiae deletion strains, locus YLR258W, strain gsy2, active compounds read low 0.978 | S. cerevisiae deletion strains, locus YLR262C, strain YPT6 (second series), active compounds read low 0.966 | S. cerevisiae deletion strains, locus YLR262C, strain YPT6, active compounds read low 1.03 | S. cerevisiae deletion strains, locus YLR268W, strain sec22, active compounds read low 0.981 | S. cerevisiae deletion strains, locus YLR320W, strain mms22, active compounds read low 1.02 | S. cerevisiae deletion strains, locus YLR330W, strain CHS5, active compounds read low 1.01 | S. cerevisiae deletion strains, locus YLR342W, strain FKS1 (second series), active compounds read low 1.03 | S. cerevisiae deletion strains, locus YLR342W, strain FKS1, active compounds read low 0.976 | S. cerevisiae deletion strains, locus YLR357W, strain rsc2, active compounds read low 0.936 | S. cerevisiae deletion strains, locus YLR370C, strain arc18, active compounds read low 0.989 | S. cerevisiae deletion strains, locus YLR371W, strain rom2, active compounds read low 0.985 | S. cerevisiae deletion strains, locus YLR384C, strain iki3, active compounds read low 0.996 | S. cerevisiae deletion strains, locus YLR418C, strain cdc73, active compounds read low 0.96 | S. cerevisiae deletion strains, locus YML016C, strain PPZ1, active compounds read low 1.01 | S. cerevisiae deletion strains, locus YML032C, strain rad52, active compounds read low 0.991 | S. cerevisiae deletion strains, locus YML120C, strain ndi1, active compounds read low 1 | S. cerevisiae deletion strains, locus YML124C, strain tub3, active compounds read low 0.989 | S. cerevisiae deletion strains, locus YMR058W, strain fet3, active compounds read low 0.989 | S. cerevisiae deletion strains, locus YMR078C, strain ctf18, active compounds read low 0.993 | S. cerevisiae deletion strains, locus YMR125W, strain sto1, active compounds read low 0.919 | S. cerevisiae deletion strains, locus YMR129W, active compounds read low 0.993 | S. cerevisiae deletion strains, locus YMR205C, strain PFK2, active compounds read low 0.998 | S. cerevisiae deletion strains, locus YMR223W, strain ubp8, active compounds read low 0.99 | S. cerevisiae deletion strains, locus YMR231W, strain pep5, active compounds read low 0.978 | S. cerevisiae deletion strains, locus YMR263W, strain SAP30, active compounds read low 1.01 | S. cerevisiae deletion strains, locus YMR307W, strain GAS1, active compounds read low 1 | S. cerevisiae deletion strains, locus YNL067W, strain RPL9B, active compounds read low 0.991 | S. cerevisiae deletion strains, locus YNL071W, strain lat1, active compounds read low 1 | S. cerevisiae deletion strains, locus YNL128W, strain TEP1, active compounds read low 1.01 | S. cerevisiae deletion strains, locus YNL153C, strain GIM3, active compounds read low 1.01 | S. cerevisiae deletion strains, locus YNL183C, strain NPR1, active compounds read low 0.969 | S. cerevisiae deletion strains, locus YNL209W, strain ssb2, active compounds read low 0.981 | S. cerevisiae deletion strains, locus YNL233W, strain BNI4, active compounds read low 1.02 | S. cerevisiae deletion strains, locus YNL248C, strain rpa49, active compounds read low 0.925 | S. cerevisiae deletion strains, locus YNL250W, strain rad50, active compounds read low 0.993 | S. cerevisiae deletion strains, locus YNL271C, strain bni1, active compounds read low 0.987 | S. cerevisiae deletion strains, locus YNL298W, strain CLA4, active compounds read low 0.991 | S. cerevisiae deletion strains, locus YNL307C, strain MCK1, active compounds read low 0.981 | S. cerevisiae deletion strains, locus YNL322C, strain KRE1 (second series), active compounds read low 0.965 | S. cerevisiae deletion strains, locus YNL322C, strain KRE1, active compounds read low 1.01 | S. cerevisiae deletion strains, locus YNR049C, strain mso1, active compounds read low 0.982 | S. cerevisiae deletion strains, locus YNR052C, strain pop2, active compounds read low 0.998 | S. cerevisiae deletion strains, locus YOL006C, strain TOP1, active compounds read low 1.04 | S. cerevisiae deletion strains, locus YOL012C, strain htz1 0.805 | S. cerevisiae deletion strains, locus YOL147C, strain pex11, active compounds read low 0.984 | S. cerevisiae deletion strains, locus YOR001W, strain rrp6, active compounds read low 1.01 | S. cerevisiae deletion strains, locus YOR061W, strain CKA2, active compounds read low 1.01 | S. cerevisiae deletion strains, locus YOR069W, strain VPS5, active compounds read low 0.995 | S. cerevisiae deletion strains, locus YOR070C, strain gyp1, active compounds read low 0.986 | S. cerevisiae deletion strains, locus YOR080W, strain dia2, active compounds read low 0.973 | S. cerevisiae deletion strains, locus YOR083W, strain WHI5, active compounds read low 0.932 | S. cerevisiae deletion strains, locus YOR106W, strain vam3, active compounds read low 0.967 | S. cerevisiae deletion strains, locus YOR136W, strain idh2, active compounds read low 0.986 | S. cerevisiae deletion strains, locus YOR144C, strain elg1, active compounds read low 0.998 | S. cerevisiae deletion strains, locus YOR184W, strain ser1, active compounds read low 1 | S. cerevisiae deletion strains, locus YOR231W, strain MKK1, active compounds read low 1.01 | S. cerevisiae deletion strains, locus YOR265W, strain rbl2, active compounds read low 0.989 | S. cerevisiae deletion strains, locus YOR270C, strain vph1, active compounds read low 0.945 | S. cerevisiae deletion strains, locus YOR290C, strain snf2, active compounds read low 0.974 | S. cerevisiae deletion strains, locus YOR316C, strain cot1, active compounds read low 0.999 | S. cerevisiae deletion strains, locus YPL051W, strain arl3, active compounds read low 0.994 | S. cerevisiae deletion strains, locus YPL055C, strain LGE1, active compounds read low 1.03 | S. cerevisiae deletion strains, locus YPL078C, strain atp4, active compounds read low 0.969 | S. cerevisiae deletion strains, locus YPL106C, strain sse1, active compounds read low 0.977 | S. cerevisiae deletion strains, locus YPL240C, strain hsp82, active compounds read low 0.996 | S. cerevisiae deletion strains, locus YPL241C, strain CIN2, active compounds read low 1 | S. cerevisiae deletion strains, locus YPL256C, strain CLN2, active compounds read low 0.992 | S. cerevisiae deletion strains, locus YPR119W, strain clb2, active compounds read low 0.993 | S. cerevisiae deletion strains, locus YPR141C, strain kar3, active compounds read low 0.991 | S. cerevisiae deletion strains, locus YPR163C, strain tif3, active compounds read low 0.984 | S. cerevisiae deletion strains, locus YPR167C, strain met16, active compounds read low 0.989 | S. cerevisiae deletion strains, strain wtn01, active compounds read low 0.983 | S. cerevisiae strains, strain wild type, active compounds read low 1
